Data on 18 compounds can be found in PubChem BioAssay (NCI).

Molecules are shown by their SMILES. About 83,000 compounds went through this panel and 20% of them were active in at least one assay; those are over-represented in the sample as a whole.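 Assay: single dose, 48 h. Readout: percent growth (0 = no net growth; negative = cell death). Active: <10.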 A number with no mark means an inactive call. The source made the active and inactive calls.

Some test systems named below: SK-MEL-2 melanoma; EKVX NSCLC; SN12C renal; UO-31 renal; ACHN renal; CAKI-1 renal; A498 renal; CCRF-CEM leukemia; MOLT-4 leukemia; TK-10 renal.
Common to all, as to assay: NCI-60 one-dose screen, 48 h (100 = growth as untreated, 0 = no growth, -100 = all killed)
Common to all, as to settings: 10 µM

As to `CC(C)=CCC/C(C)=C/CC/C(C)=C/CC/C=C(\C)CC/C=C(\C)CCC(=O)Nc1ccn(C2OC(CO)C(O)C2(F)F)c(=O)n1` (configuration not stated), the growth with SK-MEL-2 melanoma was -4.27% (active); in the experiment with EKVX NSCLC, 34.6%; in the experiment on SN12C renal it was 15.3%; in the experiment on UO-31 renal it was 3.33% (active); with ACHN renal, 6.71% (active); in the experiment with CAKI-1 renal, -20.9% (active). Also, the growth was -44.9% (active) in the experiment with A498 renal, -6.58% (active) with CCRF-CEM leukemia and -14.2% (active) in the experiment on MOLT-4 leukemia.
Take `CN(C)c1ccc(/C=N/NC(=O)c2ccccc2Nc2cccc(C(F)(F)F)c2)cc1`: the growth is 62.3% with SK-MEL-2 melanoma; 82.2% in the experiment on EKVX NSCLC; 87.6% with SN12C renal; 77.2% with UO-31 renal; 97.4% in the experiment on ACHN renal; 77.7% in the experiment with CAKI-1 renal. In addition, the growth was 1.42% (active) in the experiment on A498 renal, 53.4% with CCRF-CEM leukemia and 76.7% in the experiment on MOLT-4 leukemia.
Turning to `O=C(Nc1ccc(OS(=O)(=O)c2ccccc2)cc1)C1CCCCC1`, the growth was 88.4% in the experiment on SK-MEL-2 melanoma; 84.3% in the experiment on EKVX NSCLC; 96.4% with SN12C renal; 96.7% with UO-31 renal; 97.4% in the experiment with TK-10 renal; 104% with ACHN renal. The growth in the experiment on MOLT-4 leukemia is 74%.
Take `O=S(=O)(NCCCNc1nccc(-c2cn(-c3ccccc3)nc2-c2ccc(Cl)c(O)c2)n1)c1ccccc1`: the growth with SK-MEL-2 melanoma was 65.5%; with EKVX NSCLC, 55.2%; with SN12C renal, 67.2%; with UO-31 renal, 45.9%; with TK-10 renal, 76.9%; in the experiment on ACHN renal, 66.1%. In addition, in the experiment with MOLT-4 leukemia, the growth is 43.1%.
In the case of `COc1ccc(C(=O)CSc2nc(-c3cc(OC)ccc3OC)cc(-c3ccc(OC)cc3)c2C#N)cc1`, the growth was 103% in the experiment on SK-MEL-2 melanoma; 89.1% in the experiment on EKVX NSCLC; 97.6% in the experiment with SN12C renal; 86.4% in the experiment with UO-31 renal; 103% in the experiment with TK-10 renal; 97.4% with ACHN renal. Besides, the growth in the experiment on MOLT-4 leukemia was 96.9%.
Consider `COc1cc2c3c(n([C@H]4CCOC4)c(=O)c2cc1OC)-c1cc2c(cc1C3=O)OCO2`, for which the growth in the experiment on SK-MEL-2 melanoma was 99.8%; in the experiment with EKVX NSCLC, 60%; in the experiment on SN12C renal it was 22.9%; in the experiment on UO-31 renal, 10.6%; with TK-10 renal, 90%; with ACHN renal, 0.59% (active). In the experiment with MOLT-4 leukemia, the growth was 17.2%.
As to `CS(=O)(=O)c1nccc(-c2c(-c3cccc(O)c3)nc3sccn23)n1`, the growth was 107% in the experiment on SK-MEL-2 melanoma; 88.7% in the experiment with EKVX NSCLC; 91% in the experiment on SN12C renal; 66.5% in the experiment with UO-31 renal; 86.2% in the experiment on ACHN renal; 95.5% in the experiment with CAKI-1 renal. Further, the growth in the experiment with A498 renal was 70.5%; in the experiment on CCRF-CEM leukemia it was 90%; in the experiment with MOLT-4 leukemia, 93%.
With `Fc1ccc2[nH]cc(-c3nc(-c4ccsc4)cs3)c2c1`, the growth is 87.9% in the experiment on SK-MEL-2 melanoma; 57.1% with EKVX NSCLC; 92.5% in the experiment with SN12C renal; 74.4% in the experiment with UO-31 renal; 133% in the experiment on TK-10 renal; 93.6% with ACHN renal. For the same compound, in the experiment on MOLT-4 leukemia, the growth is 78%.
With `COc1ccc(Cl)cc1Nc1nc(C(F)(F)F)ccc1C(=O)N/N=C/c1ccc(Cl)cc1`, the growth is 26.4% in the experiment with SK-MEL-2 melanoma; 56.6% in the experiment on EKVX NSCLC; 49% in the experiment on SN12C renal; 18.8% in the experiment on UO-31 renal; 36.8% in the experiment on ACHN renal; 13.3% in the experiment on CAKI-1 renal. The growth with A498 renal was -35.2% (active); with CCRF-CEM leukemia it was 1.78% (active); in the experiment with MOLT-4 leukemia it was 1.89% (active).
Take `Cc1cc(SCc2ccccc2)nc(N)n1`: the growth in the experiment with SK-MEL-2 melanoma is 119%; in the experiment on EKVX NSCLC, 96.7%; in the experiment on SN12C renal, 92.5%; in the experiment on UO-31 renal, 98.1%; with TK-10 renal, 107%; with CAKI-1 renal, 112%. The growth in the experiment with A498 renal is 89.4%; in the experiment on CCRF-CEM leukemia, 88.1%; in the experiment with MOLT-4 leukemia it was 98.5%.
Regarding `C[n+]1c2ccccc2nc2ccccc21`, the growth is -24.2% (active) in the experiment with SK-MEL-2 melanoma; 54.9% in the experiment on EKVX NSCLC; -27.8% (active) in the experiment on SN12C renal; 42.4% in the experiment with UO-31 renal; 13.6% with ACHN renal; 15.3% in the experiment on CAKI-1 renal. Also, the growth in the experiment on A498 renal is 60%; with CCRF-CEM leukemia, -0.566% (active); in the experiment on MOLT-4 leukemia it was 24.9%.
As for `CC1=NN(C(=O)c2nn(-c3ccc(Cl)cc3)cc2O)C(=O)C1`, the growth in the experiment on SK-MEL-2 melanoma was 60.3%; in the experiment with EKVX NSCLC, 65.2%; in the experiment on SN12C renal, 49.5%; in the experiment on UO-31 renal it was 34.2%; in the experiment with ACHN renal, 42%; in the experiment with CAKI-1 renal, 114%. Besides, the growth is 90.1% in the experiment with A498 renal, 13.5% in the experiment with CCRF-CEM leukemia and 24.8% in the experiment with MOLT-4 leukemia.
Consider `O=C(N/N=C/c1c(Cl)cccc1Cl)c1ccccc1Nc1cccc(C(F)(F)F)c1`, for which the growth with SK-MEL-2 melanoma is 71.4%; in the experiment on EKVX NSCLC, 89.8%; in the experiment with SN12C renal it was 92.6%; with UO-31 renal it was 93.7%; in the experiment with ACHN renal it was 102%; in the experiment on CAKI-1 renal, 95.5%. Also, the values for the growth with A498 renal, with CCRF-CEM leukemia and in the experiment with MOLT-4 leukemia were -5.76% (active), 73.1% and 77.9%, respectively.
As for `Clc1ccc(/C=C2\CCCC3C2=Nc2ccccc2NC3c2ccc(Cl)cc2)cc1` (configuration not stated), the growth was 92.1% in the experiment with SK-MEL-2 melanoma; 89.3% in the experiment on EKVX NSCLC; 85.3% in the experiment with SN12C renal; 70.7% in the experiment on UO-31 renal; 97.3% with ACHN renal; 91.3% in the experiment with CAKI-1 renal. Besides, the growth was 67.2% in the experiment on A498 renal, 75.9% in the experiment on CCRF-CEM leukemia and 65.8% with MOLT-4 leukemia.
Regarding `NC1=NC(c2ccc(Cl)cc2)C2=C(N1)/C(=C/c1ccc(Cl)cc1)CCC2` (configuration not stated), the growth is 94.7% with SK-MEL-2 melanoma; 93.7% in the experiment on EKVX NSCLC; 84.8% in the experiment with SN12C renal; 67.8% in the experiment with UO-31 renal; 95.6% with ACHN renal; 90.8% in the experiment with CAKI-1 renal. Besides, the growth with A498 renal is 54.7%; in the experiment with CCRF-CEM leukemia it was 72.2%; in the experiment on MOLT-4 leukemia, 64.9%.
On to `COc1cc2cc(Oc3ccc(NC(=O)c4ccc(Cl)c(C(F)(F)F)c4)cc3)c(C)nc2cc1OC`, for which the growth in the experiment on SK-MEL-2 melanoma is 31.2%; with EKVX NSCLC, 18.8%; with SN12C renal, 24.1%; in the experiment with UO-31 renal, 18.3%; in the experiment with ACHN renal, 26.6%; in the experiment on CAKI-1 renal, 21.6%. In addition, the growth in the experiment with A498 renal is 24.3%; in the experiment with CCRF-CEM leukemia, 19.9%; with MOLT-4 leukemia, 18%.
For the compound `COc1cc(C2CC(c3ccccc3)=NN2C(C)=O)cc(OC)c1OC` (configuration not stated), the growth in the experiment on SK-MEL-2 melanoma is 47.6%; in the experiment with EKVX NSCLC, 51%; in the experiment with SN12C renal, 63.5%; with UO-31 renal it was 58.1%; in the experiment with ACHN renal, 54.9%; in the experiment on CAKI-1 renal it was 38.8%. Besides, the values for the growth with A498 renal, in the experiment on CCRF-CEM leukemia and with MOLT-4 leukemia were 50.6%, 34.5% and 29%, respectively.
`COc1cc(/C=C2\CCCC3=C2NC(N)=NC3c2cc(OC)c(OC)c(OC)c2)cc(OC)c1OC` (configuration not stated): the growth in the experiment with SK-MEL-2 melanoma was -0.813% (active); in the experiment with EKVX NSCLC it was 56%; with SN12C renal it was -5.19% (active); in the experiment with UO-31 renal, 34.3%; with ACHN renal, -37.9% (active); in the experiment on CAKI-1 renal, -4.06% (active). The growth was 0.45% (active) in the experiment on A498 renal, 2.89% (active) in the experiment on CCRF-CEM leukemia and -3.56% (active) in the experiment with MOLT-4 leukemia.
